This is an account of results in PubChem BioAssay (NCATS).

Activity calls are given as the source filed them. The rule behind the calls is not given here.
Potency is the fitted concentration of half-maximal effect.

The subject of this assay is HIV-1 nucleocapsid protein NCp7 (binding to TG oligonucleotide). Kind of assay: HIV Nucleocapsid (AID 346).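 Note: potency is for inhibitors that block NC binding and lower polarization.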 The note with it: HIV-1 NC / fluorescein-TGTGTGTG probe, fluorescence polarization. Put shortly:
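HIV-1 NC (100 nM) binding to fluorescein-labelled ssDNA TG4xF (10 nM) in Hepes pH 7.5, 250mM NaCl, 1uM ZnCl2, TCEP and 2-mercaptoethanol; compounds pin-transferred, 1 hr room temperature, fluorescence polarization read on CCD imager.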
(In general: Fluorescence polarisation rises when a labelled molecule tumbles more slowly, as on binding a larger partner.)
In the case of `Cc1noc(C)c1C(=O)N1CCC2(CCN(Cc3cc(C(F)(F)F)cc(C(F)(F)F)c3)CC2)CC1`, the Potency was > 4 µM (inactive).

For `c1ccc(CNc2ncncc2-c2cccnc2)cc1`, the Potency is > 20 µM (inactive).

As to `COc1ccccc1-c1nc(N2CCOCC2)c2ccccc2n1`, the Potency is > 20 µM (inactive).

Turning to `Clc1ccccc1-c1nccc(NCc2cccs2)n1`, the Potency was > 20 µM (inactive).

For `FC(F)(F)c1ccccc1-c1nccc(-n2ccnc2)n1`, the Potency was > 20 µM (inactive).

On to `N#Cc1ccc(CN2CC[C@@]3(CCCN(C(=O)c4cnccn4)C3)C2)cc1`, for which the Potency is > 20 µM (inactive).

Consider `O=c1cnc2cnc(Nc3ccccc3)nc2n1C[C@H]1CCCO1`, for which the Potency was > 20 µM (inactive).

As to `O=C(Oc1ccccc1)N1CCC2(CC1)CCN(c1ccccn1)CC2`, the Potency is > 20 µM (inactive).

Regarding `COc1ccc(CNc2ccnc(-c3ccccc3CN(C)C)n2)c(OC)c1`, the Potency was > 20 µM (inactive).
